# Laboratory results published in the supplement of paper PMC7156485.
# ± gives the standard deviation of the averaged measurements.
# Tested on: HCC1569
# Test: cell number relative to DMSO (% of DMSO); higher = more cells (less growth inhibition / toxicity)
# Details: concentration: 10 µM; 24 h
# Method in brief: (§1)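 HCC1569 and TDF cells were seeded at 800 per well in 384-well plates in RPMI with 10% FBS and treated with compounds at 10 µM for 24 h at 37 °C, in triplicate. After fixation in 3.7% formaldehyde, cells were stained with a rabbit anti-H1.0 antibody, an AlexaFluor 647 secondary and DAPI, and six fields per well were imaged at ×10. H1.0 nuclear intensity or cell number is given as percent of the plate control, using the median of replicates, with HCC1569 values smoothed for positional effects.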
# 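Note: TDF denotes transformed human dermal fibroblasts of mesenchymal origin.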
row,Compound,cell number
1,Cn1c(=O)c2c(nc(C=Cc3cccc(Cl)c3)n2C)n(C)c1=O [8-(3-Chlorostyryl)caffeine],106
2,Cc1cc(C(C)(C)C)c(O)c(C(C)(C)C)c1,99.4
3,"CC(C)=CCC(OC(=O)C=C(C)C)C1=CC(=O)c2c(O)ccc(O)c2C1=O (stereo not drawn) [Shikonin beta,beta-dimethylacrylate]",25.4
4,COc1ccc(-c2cc(=S)ss2)cc1 [Anethole trithione],93.6
5,Cc1cc(Nc2nc(-c3ccccc3)nc3ccccc23)n[nH]1 [GSK-3 Inhibitor XIII],57
6,CCC=CCC=CCC=CCCCCCCCC(=O)O [Linolenic acid],104 ± 3.3
7,Cc1ccc(F)cc1C(=O)Nc1ccc(C(=O)N2Cc3cccn3Cc3ccccc32)c(Cl)c1,91.6
8,"COc1ccc2cc(C(C)C(=O)[O-])ccc2c1.[Na+] (single isomer, unassigned; (-)) [(-)-Naproxen sodium]",105
9,O=C(NC(CO)C(O)c1ccc([N+](=O)[O-])cc1)C(Cl)Cl (stereo unspecified) [Chloramphenicol],100
10,COc1cc(C=CC(=O)CC(=O)C=Cc2ccc(O)c(OC)c2)ccc1O [Curcumin],71.3
11,COC(=O)/C=C/c1cccc(N(Cc2ccc(-c3ccc(N(C)C)cc3)cc2)C(=O)C2CCCCC2)c1,91.5
12,Oc1cc2c(cc1O)CN(C(=S)NCCc1ccc(Cl)cc1)CCC2 [Capsazepine],106
13,O=C(NC(NC(=S)Nc1ccc(F)c([N+](=O)[O-])c1)C(Cl)(Cl)Cl)C(c1ccccc1)c1ccccc1 (stereo unspecified) [ATM/ATR Kinase Inhibitor],62.4
14,COCCc1ccc(OCC(O)CNC(C)C)cc1 (stereo unspecified) [Metoprolol],104
15,O=C1CCc2cc(OCCCCc3nnnn3C3CCCCC3)ccc2N1 [Cilostazol],101
16,CCCCCC(O)C=CC1C2CC(CO2)C1CC=CCCCC(=O)O (stereo unspecified),102
17,COc1cccc2c1C(=O)c1c(O)c3c(c(O)c1C2=O)CC(O)(C(=O)CO)CC3OC1CC(N)C(O)C(C)O1.Cl (stereo unspecified) [Doxorubicin.HCl],59.6 ± 3.9
18,Cc1cc2ncc(-c3ccccc3)nc2cc1C,100
19,CCCCCCCCC=CCCCCCCCCCCCCC(=O)O [14(E)-Tricosenoic acid],98.3
20,CC(C)(C)NCC(O)c1ccc(O)c(CO)c1.CC(C)(C)NCC(O)c1ccc(O)c(CO)c1.O=S(=O)(O)O (stereo unspecified) [Albuterol hemisulfate],99.8
21,"Cn1c(=O)c2[nH]c(C3CCCC3)nc2n(C)c1=O [8-Cyclopentyl-1,3-dimethylxanthine]",97.7
22,CNC1(C)C2CCC(C2)C1(C)C.Cl (stereo unspecified) [Mecamylamine hydrochloride],106
23,CCN1CCc2nc(N)oc2CC1.Cl.Cl [B-HT 933 dihydrochloride],99.5
24,"CCCCCC(O)C=CC1C(O)CC(O)C1CC(=O)CCC(=O)O (stereo unspecified) [2,3-Dinor-6-keto-prostaglandin F1a]",103
25,Nc1nccc(-c2c(-c3ccc(F)cc3)ncn2C2CCNCC2)n1,84.5
26,COc1cc(Cc2cnc(N)nc2N)cc(OC)c1OC [Trimethoprim],99 ± 1.6
27,CCOC(=O)CN1C(=O)c2ccc3c4c(ccc(c24)C1=O)C(=O)N(CC(=O)OCC)C3=O,104

# Tested on: TDF
# Test: as above
# Details: concentration: 10 µM; 24 h
# Method in brief: as §1
row,Compound,cell number
1,CCCCCC=CCC=CCC(O)C=CC=CCCCC(=O)O (stereo unspecified),90.4
2,CN(C)C1C(=O)C(C(N)=O)=C(O)C2(O)C(=O)C3=C(O)c4c(O)ccc(Cl)c4C(O)C3CC12.Cl (stereo unspecified) [Demeclocycline hydrochloride],96.5
3,CCCCc1oc2ccccc2c1C(=O)c1cc(I)c(OCCN(CC)CC)c(I)c1.Cl [Amiodarone.HCl],105
4,Cl.Cl.N=C(N)c1ccc(N)cc1 [4-Aminobenzamidine dihydrochloride],102
5,CCN(CC)C(=O)C(C#N)=Cc1cc(O)c(O)c([N+](=O)[O-])c1 [Entacapone],92
6,CC1OC(OC2C(O)CC(OC3C(O)CC(OC4CCC5(C)C(CCC6C5CCC5(C)C(C7=CC(=O)OC7)CCC65O)C4)OC3C)OC2C)CC(O)C1O (stereo unspecified) [Digitoxin],48.4
7,C1CCN2CC3CC(CN4CCCCC34)C2C1.O.O.O.O.O.O=S(=O)(O)O (stereo unspecified),94.3
8,CCCCCCCCCCCC(CC1OC(=O)C1CCCCCC)OC(=O)C(CC(C)C)NC=O (stereo unspecified) [Tetrahydrolipistatin],99.2
9,"CCCCCC(=O)CCC1C(O)CC(O)C1CC=CCCCC(=O)O (stereo unspecified) [13,14-Dihydro-15-keto-prostaglandin F2a]",94
10,Cc1nc2sccn2c(=O)c1CCN1CCC(=C(c2ccccc2)c2ccc(F)cc2)CC1 [Diacylglycerol kinase inhibitor I],111
11,Cc1oncc1C(=O)Nc1ccc(C(F)(F)F)cc1 [Leflunomide],107 ± 3.5
12,COC(=O)Nc1nc2ccc(C(=O)c3ccccc3)cc2[nH]1 [Mebendazol],11.6
13,Cn1c(=O)c2c(nc(C=Cc3cccc(Cl)c3)n2C)n(C)c1=O [8-(3-Chlorostyryl)caffeine],94.1
14,Cc1cc(C(C)(C)C)c(O)c(C(C)(C)C)c1,105
15,"CC(C)=CCC(OC(=O)C=C(C)C)C1=CC(=O)c2c(O)ccc(O)c2C1=O (stereo not drawn) [Shikonin beta,beta-dimethylacrylate]",83.5
16,COc1ccc(-c2cc(=S)ss2)cc1 [Anethole trithione],104
17,Cc1cc(Nc2nc(-c3ccccc3)nc3ccccc23)n[nH]1 [GSK-3 Inhibitor XIII],46.1
18,CCC=CCC=CCC=CCCCCCCCC(=O)O [Linolenic acid],98.7 ± 9
19,Cc1ccc(F)cc1C(=O)Nc1ccc(C(=O)N2Cc3cccn3Cc3ccccc32)c(Cl)c1,95.3
20,"COc1ccc2cc(C(C)C(=O)[O-])ccc2c1.[Na+] (single isomer, unassigned; (-)) [(-)-Naproxen sodium]",93.1

row,Compound,cell number
1,O=C(NC(CO)C(O)c1ccc([N+](=O)[O-])cc1)C(Cl)Cl (stereo unspecified) [Chloramphenicol],92.2
2,COc1cc(C=CC(=O)CC(=O)C=Cc2ccc(O)c(OC)c2)ccc1O [Curcumin],62.7
3,COC(=O)/C=C/c1cccc(N(Cc2ccc(-c3ccc(N(C)C)cc3)cc2)C(=O)C2CCCCC2)c1,95.9
4,Oc1cc2c(cc1O)CN(C(=S)NCCc1ccc(Cl)cc1)CCC2 [Capsazepine],112
5,O=C(NC(NC(=S)Nc1ccc(F)c([N+](=O)[O-])c1)C(Cl)(Cl)Cl)C(c1ccccc1)c1ccccc1 (stereo unspecified) [ATM/ATR Kinase Inhibitor],64.5
6,COCCc1ccc(OCC(O)CNC(C)C)cc1 (stereo unspecified) [Metoprolol],99.5
7,O=C1CCc2cc(OCCCCc3nnnn3C3CCCCC3)ccc2N1 [Cilostazol],109
8,CCCCCC(O)C=CC1C2CC(CO2)C1CC=CCCCC(=O)O (stereo unspecified),107
9,COc1cccc2c1C(=O)c1c(O)c3c(c(O)c1C2=O)CC(O)(C(=O)CO)CC3OC1CC(N)C(O)C(C)O1.Cl (stereo unspecified) [Doxorubicin.HCl],17.1 ± 3.7
10,Cc1cc2ncc(-c3ccccc3)nc2cc1C,97.9
11,CCCCCCCCC=CCCCCCCCCCCCCC(=O)O [14(E)-Tricosenoic acid],98.1
12,CC(C)(C)NCC(O)c1ccc(O)c(CO)c1.CC(C)(C)NCC(O)c1ccc(O)c(CO)c1.O=S(=O)(O)O (stereo unspecified) [Albuterol hemisulfate],103
13,"Cn1c(=O)c2[nH]c(C3CCCC3)nc2n(C)c1=O [8-Cyclopentyl-1,3-dimethylxanthine]",99.4
14,CNC1(C)C2CCC(C2)C1(C)C.Cl (stereo unspecified) [Mecamylamine hydrochloride],108
15,CCN1CCc2nc(N)oc2CC1.Cl.Cl [B-HT 933 dihydrochloride],104
16,"CCCCCC(O)C=CC1C(O)CC(O)C1CC(=O)CCC(=O)O (stereo unspecified) [2,3-Dinor-6-keto-prostaglandin F1a]",114
17,Nc1nccc(-c2c(-c3ccc(F)cc3)ncn2C2CCNCC2)n1,89.4
18,COc1cc(Cc2cnc(N)nc2N)cc(OC)c1OC [Trimethoprim],95.9 ± 2.8
19,CCOC(=O)CN1C(=O)c2ccc3c4c(ccc(c24)C1=O)C(=O)N(CC(=O)OCC)C3=O,105
